# Compounds with a hit are over-represented: about 3.3% of the library has one in this group of screens.
# Vaccinia mCherry = qHTS for Stage-Specific Inhibitors of Vaccinia Orthopoxvirus: mCherry Reporter Primary qHTS; Potency, µM (doses to about 36.5 µM), for inactives: at the top dose activity change, negative = inhibition, usual class: inhibitors; 310,000 compounds, 0.63% hits; Vaccinia virus mCherry reporter infection, fluorescence; AID 720579, 2013; calls by dose curve; tested in A549 cells; note: nearly all actives have a fitted effect of over 35% in size
# VACV Venus inh = qHTS for Stage-Specific Inhibitors of Vaccinia Orthopoxvirus: Venus Reporter Primary qHTS | Vaccinia virus Venus reporter expression, fluorescence | Potency, µM (series often up to 36.5 µM), without a hit: top-dose activity change, negative = inhibition, hits mostly inhibitors | 330,000 compounds, 0.46% hits | AID 720580, 2013; calls by dose curve; tested in A549 cells; note: nearly all actives have a fitted effect of over 30% in size
# HCV inh = qHTS Assay for Inhibitors of Hepatitis C Virus (HCV); Potency, µM (top dose mostly 41.8 µM), inactives show top-dose activity change, negative = inhibition, most hits filed as inhibitors; Huh7.5.1 HCVcc-Cre infection, luciferase reporter, 44 h; 340,000 compounds, 3.4% hits; active = well fitted inhibition curve with a large enough effect; inconclusive = small, poorly fitted or top-dose-only effect, or another doubt; inactive = no such curve, though single readings can be large or run the other way
#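 Infectious HCVcc-Cre (~0.5 moi) was added to cells just after compound, with cells seeded 4 h earlier at 1,000 per well. Luciferase activity after 44 h culture reported infection; substrate was incubated 15 min at room temperature before reading.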
# * = called active by the depositor; i = inactive; u = inconclusive; x = not tested or not shown; [ ] = remark or other dose. % is set by controls: 0 for no effect and ±100 for the full control effect; potency is the fitted concentration of half-maximal effect.
SMILES,Vaccinia mCherry,VACV Venus inh,HCV inh
CCc1nc2nc(C)cc(Nc3cccc(C(F)(F)F)c3)n2n1,x,10µM*,u
O=C(NCc1ccc(Cl)cc1Cl)c1cccc(N2CCCS2(=O)=O)c1,-6.1%,-11.0%,x
CCN1CCN(CCCNC(=O)CCc2nc(-c3ccc(OC)cc3)no2)CC1,x,x,-9.3%
Cc1cc2c(NC(=O)Nc3ccc(C(C)(C)C)cc3)cccc2nn1,x,x,14.1µM*
CCCOc1ccccc1C1CC(=O)NC2=C1C(=O)CCC2 (stereo not drawn),x,-24.4%,u
O=C1C(Cc2ccccc2)Nc2ncnc(N3CCc4ccccc4C3)c2N1Cc1ccc(Br)cc1 (stereo not drawn),x,x,-10.8%
CN1CCN(c2nc3c(=O)[nH]c(N)nc3n2C2OC(CO)C(O)C2O)CC1 (stereo not drawn),4.3%,-10.7%,x
CSc1ccc(CNC(=O)Cn2nc(N3CCN(c4ccccc4)CC3)ccc2=O)cc1,-13.1%,-9.0%,x
CC1(C(=O)Nc2cnc3ccccc3c2)CCN1C(=O)CCc1ccccc1 (stereo not drawn),14.5%,-6.5%,x
O=C1Nc2ccccc2/C1=C\c1cccn1-c1ccc(OC(F)(F)F)cc1,x,x,0.562µM*
Cc1csc(NC(=O)CSc2nnc(-c3ccc(S(=O)(=O)N4CCCC4)cc3)o2)n1,3.16µM*,4.47µM*,-5.3%
COc1cc(OC)c(OC)cc1CN1CCN(Cc2ccc(C(F)(F)F)cc2)CC1,x,x,11.2µM*
CC(=O)OC/C=C(C)/C=C/C=C(C)/C=C/C1=C(C)CCCC1(C)C,-8.6%,-17.4%,x
O=S(Cc1ccc(Br)cc1)Cc1nnc(SCc2ccc(Cl)cc2)n1-c1ccccc1 (stereo not drawn),i,u,6.31µM*
CCC(CO)Oc1cc(NCc2cccc(O)c2)c2ncn(C(C)C)c2c1 (stereo not drawn),u,-14.6%,u
COc1ccc(CN2COc3ccc4c(-c5ccccc5)cc(=O)oc4c3C2)cc1OC,-3.9%,-6.4%,x
COc1ccc(CNC(=O)C(C)N(Cc2ccccc2OC)C(=O)c2snc(C(N)=O)c2N)cc1 (stereo not drawn),-9.3%,3.2%,10µM*
COc1ccc(NC(=O)c2c(NC(=O)c3ccncc3)sc3c2CCC(C(C)(C)C)C3)cc1 (stereo not drawn),10µM*,u,x
COc1ccccc1OCCSc1nc2ccccc2n1CC(=O)N1CCOCC1,-4.7%,-1.1%,x
CSc1cccc(NC(=O)CN(C)S(=O)(=O)c2ccc3c(c2)CCCN3C(C)=O)c1,-11.6%,-11.7%,x
CCNc1c(NC(=O)COc2ccc(Cl)cc2)c(=O)oc2ccccc12,12.9%[7.34 µM],7.6%[7.34 µM],-14.5%
Cc1nc(-c2ccccc2)sc1CCNC(=O)c1ccco1,6.4%,2.8%,x
CC(=O)N1CCN(c2ccc(S(=O)(=O)NCCN(C(C)C)C(C)C)cc2[N+](=O)[O-])CC1,i,-11.1%,1.3%
CC1=CC(=O)c2ccccc2C1=O,-13.4%,-11.3%,-6.3%
O=C(Nc1cnc(N2CCC(N3CCCCC3)CC2)c(C(=O)O)c1)c1ccc(Br)cc1,-9.4%,-4.3%,x
SMILES,Vaccinia mCherry,VACV Venus inh,HCV inh
COc1ccc(Nc2nc(N)c(C(=O)c3ccc(F)cc3)s2)cc1,u,u,-26.6%
Cc1cccc(C(=O)N2CCc3cc(CNS(=O)(=O)c4ccc(Cl)s4)ccc32)c1,-12.5%,-11.1%,x
Cc1ccc(S(=O)(=O)NCCSc2nnnn2-c2ccc(C(N)=O)cc2)cc1,-13.8%,-9.6%,-1.2%
Cc1ccc(N2CCN(C(=O)c3cc(C(=O)c4ccccc4C)c[nH]3)CC2)c(C)c1,x,x,11.2µM*
CSc1ccc(OCC(=O)Nc2ccc(N3CCOCC3)c(Cl)c2)cc1,-8.9%,-22.5%,10µM*
Clc1nc(NCC2CCCO2)c2[nH]cnc2n1 (stereo not drawn),-24.0%,-13.8%,x
Cc1cc(C)nc(SCc2nnc(SCC(=O)N3CCCc4ccccc43)o2)n1,-19.4%,-11.9%,u
Cc1ccc(NC(=O)c2ccc3c(c2)OCCO3)cc1C,5.5%,-7.3%,u
COc1ccc(OC)c(NC(=O)CSc2nnc3ccc4ccccc4n23)c1,-11.8%,-11.0%,x
CCn1cc(C(=O)OCC(=O)Nc2cccc(C(C)=O)c2)c(=O)c2ccc(C)nc21,12.0%,-9.0%,x
CCN(CC)c1ccc(CNCCc2ccc(F)cc2)cc1,10µM*,-8.0%,u
Cc1cccc(/C=C/C(=O)c2ccc(NC3=NCCCS3)cc2)c1,-18.5%,u,11.2µM*
Cc1cccc(CCN2C(Nc3ccccc3)=NC[C@@H]2CC(C)C)c1,-14.9%,-27.6%,2.82µM*
COc1cccc(C(=O)c2cn(CC(=O)NCc3ccccc3Cl)c3nc(C)ccc3c2=O)c1,-19.4%,-16.2%,x
CCC(C)c1ccc(OCC(=O)Nc2cccc(-c3nc4ncccc4o3)c2)cc1 (stereo not drawn),i,-4.8%,x
CC(C)(C)NC(=O)c1cnn(-c2ccccc2)c1C1CCN(C(=O)OC(C)(C)C)CC1,-18.7%,-10.6%,x
CC(=O)Nc1cccc(-c2ccnc3c2CC(C(=O)NCCc2ccccc2)O3)c1 (stereo not drawn),-11.5%,-29.0%,x
COc1cccc(CN2CCC3(CC2)c2ccccc2[C@@H](NC(=O)c2ccccc2)[C@@H]3O)c1O,-24.2%,-8.5%,x
CCOC(=O)C1=C(CN2CCN(c3cc(C)ccc3C)CC2)NC(=O)NC1c1ccc(Cl)cc1 (stereo not drawn),-5.1%[7.34 µM],-8.0%[7.34 µM],x
CCCCCCn1c(=O)[nH]c2c(c1=O)CCC2,i,-10.9%,-5.1%
C/C(=N\Nc1ncnc2sc(C)c(C)c12)c1ccccn1,5.01µM*,-21.3%,u
O=c1oc2ccccc2cc1-c1csc(Nc2nc3ccc(F)cc3s2)n1,x,x,-3.6%
CC(C)(NS(=O)(=O)OCC(Cl)(Cl)Cl)c1ccccc1,u,u,6.4%
CNC(=S)N1N=C(c2ccc(Br)cc2)CC1c1ccc(OC)cc1 (stereo not drawn),-26.9%,-18.4%,10µM*
Oc1ccc(F)c(CN2CCN(c3ncc(Cc4ccccc4)cn3)CC2)c1,u,-21.6%,x
SMILES,Vaccinia mCherry,VACV Venus inh,HCV inh
Nc1nc(-c2ccc(Cl)cc2)c(N=Nc2ccc(S(=O)(=O)N3CCOCC3)cc2)s1,-14.0%,-4.6%,11.2µM*
CC(C)(C)N=Cc1cc(-c2ccccc2)sc1O,-13.1%,-21.3%,10µM*
CCC(CO)Oc1cc(NCc2ccc(O)cc2)c2ncn(C(C)C)c2c1 (stereo not drawn),u,-3.4%,-9.0%
C1CCC(NC2=NCCO2)CC1,-28.7%,u,x
O=C(c1ccc2c(c1)N(Cc1cccc(Cl)c1)C(=O)c1ccccc1S2(=O)=O)N1CCc2ccccc21,-11.9%,-4.7%,x
CCC(CO)Oc1cc(NCc2cccc(OC)c2)c2ncn(C(C)C)c2c1 (stereo not drawn),-22.4%,-9.0%,2µM*
Cc1ccccc1N(C(=O)c1snc(C(N)=O)c1N)C(C(=O)NCc1ccccc1)c1ccc(O)cc1 (stereo not drawn),i,-13.9%,5.62µM*
CCCCn1nc2cc(C(=O)NCc3ccc(C(F)(F)F)cc3C(F)(F)F)ccc2c1OCC,-0.3%,u,u
c1ccc(-c2oc3ncnc(NCCCN4CCOCC4)c3c2-c2ccccc2)cc1,x,x,5.62µM*
CCn1c(SC(C)C(=O)NCC2CCCO2)nc2scc(-c3ccccc3)c2c1=O (stereo not drawn),-11.1%,-19.5%,u
CC1=C(C(=O)O)N2C(=O)C(NC(=O)C(N)c3ccccc3)C2SC1 (stereo not drawn),-11.6%,-4.9%,x
Cc1ccccc1N=C1Nc2ccc(Cl)cc2N[C@]12C[C@H]1CCCC(=O)N3CC[C@@H](C2)[C@@H]13,i,-4.6%,x
